Source: PubChem BioAssay
An excerpt weighted towards active compounds, which were near 11% of everything screened.
AMA1 RON2 block = inhibitors of Plasmodium falciparum AMA1-RON2 interaction; AlphaScreen AMA1-biotinylated RON2 peptide binding; Potency, µM (highest dose often 58.2 µM), for the others: at the top dose activity change, negative = inhibition, actives largely listed as inhibitors; 0.2% of 360,000 active; AID 720542;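 further: 0% = vehicle wells and -100% = peptide control; nearly all actives have a fitted effect of over 45% in size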
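AMA1 (3D7) with his tag at 25 nM final met compounds first, then biotinylated RON2 peptide at 25 nM; detection used donor plus acceptor beads, 10 µg/mL apiece, read by AlphaScreen after 30 min at room temperature.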
NS1 inh = blocks influenza NS1 protein function; Potency, µM (doses to about 46.1 µM), without a hit: top-dose activity, positive = more growth; AID 2326; 0.4% of 270,000 active; calls by dose curve; further: actives are rising curves; nearly all actives have a fitted effect of over 50% in size
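S. cerevisiae expressing influenza A NS1, grown in glucose, washed, then diluted 1:100 into pH 6.0 -URA galactose medium with 23 nl compound. Growth recovery read as OD600; NS1-free strain serves as control.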
Pf growth 48h = inhibits P. falciparum growth in the first generation, 48 h. P. falciparum luciferase growth in erythrocytes, 48 h. Potency, µM (highest dose often 28.7 µM), for inactives: at the highest dose activity change, negative = inhibition, most hits filed as inhibitors. 5.9% of 310,000 active. AID 504832; further: on the % scale 0 is the no-effect control and ±100 the full control effect
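Parasite viability was followed by luminescence of a genomically integrated firefly luciferase. Cultures held 0.1% parasitemia at 2% hematocrit (final), incubated under 5% CO2 at 37 C.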
Sm TGR inh = inhibitors of Schistosoma mansoni thioredoxin glutathione reductase; Q962Y6; purified TGR, DTNB reduction, TNB absorbance 405 nm; Potency, µM (titrated, usually from 114 µM), without a hit: at the top dose activity change, negative = inhibition, usual class: inhibitors; 3% of 360,000 active; AID 485364; further: on the % scale 0 is the no-effect control and ±100 the full control effect; nearly all actives have a fitted effect of over 60% in size
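TGR 20 nM + NADPH 100 uM (dispensed conc.), cpd preinc 15 min RT; start with NADPH (500 uM addition) then DTNB (15 mM addition). Kinetic TNB absorbance, 405 nm filter. Four-parameter Hill fit across titration.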
Pf growth 96h = P. falciparum growth inhibition at 96 hour, primary screen for plastid delayed-death inhibitors; P. falciparum luciferase reporter growth, 96 h; Potency, µM (titrated, usually from 28.7 µM), for inactives: top-dose activity change, negative = inhibition, most hits filed as inhibitors; 6.9% of 320,000 active; AID 504834; further: on the % scale 0 is the no-effect control and ±100 the full control effect
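P. falciparum expressing integrated firefly luciferase, in erythrocytes at 2% hematocrit, 0.05% parasitemia, incubated with compounds 96 h at 37 C, 5% CO2. Growth inhibition read as loss of luminescence; two-generation exposure targets delayed-death apicoplast inhibitors.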
* marks the source's active call; other numbers are inactive results; ? = inconclusive; . = not tested or not shown; [ ] = dose if it differs, or a comment. Unless noted, the call rests on the fitted dose curve; in most records, active means well fitted curve in the direction sought with a large enough effect; inconclusive means small, poorly fitted or top-dose-only effect, or another doubt; inactive means no such curve, though single readings can be large; an effect the other way counts as inactive or inconclusive. Potency means the concentration at half of the fitted maximal effect.

SMILES | AMA1 RON2 block | NS1 inh | Pf growth 48h | Sm TGR inh | Pf growth 96h
S=C1NCN(C2CCCCC2)CN1CCc1ccccc1 | -2% | 0% | 4.7µM* | 0% | 1.9µM*
CCn1c(C)csc1=NC(=O)c1ccccc1O | 13% | -69% | 111% | -2% | 1.7µM*
OC(Cc1ccccc1)(c1ccccc1)C1CN2CCC1CC2 (centres undefined) | 0% | -4% | . | 7% | ?
CC1(c2nnc(Cc3ccccc3)o2)CC(c2ccc([N+](=O)[O-])cc2)=NO1 (centres undefined) | -11% | -44% | -2% | 6.3µM* | 42%
COc1ccc(CN(C)Cc2cc(=O)oc3cc(C)c(C(C)C)cc23)cc1OC | -9% | -24% | ? | -18% | ?
Cc1cccc([C@@H]2[C@@H]3C(=O)N(Cc4ccccc4)C(=O)[C@@H]3[C@]3(Cc4ccccc4)C(=O)N(c4cccc(Cl)c4)C(=O)N23)c1 | -5% | . | 4.7µM* | 7% | 12µM*
COc1ccc2nc(N(Cc3cccnc3)C(=O)CCc3ccccc3)sc2c1 | . | . | . | 12% | .
COc1ccc(N(C(C)C(=O)NN=C2CCCC2)S(C)(=O)=O)cc1 (centres undefined) | 7% | . | 42% | 7% | 1.9µM*
O=C(/C=C/c1cccs1)N1CCC2(CC1)Oc1ccc(Cl)cc1C(=O)C21CC(c2cccnc2)=NO1 (centres undefined) | -10% | 7% | 13µM* | 1% | 12µM*
Cc1[nH]c2ccccc2c1Cc1n[nH]c(=S)n1C | -26% | 13% | 15% | -9% | 5.2µM*
O=C(Oc1cccc(OC(=O)c2ccco2)c1)c1ccco1 | 5% | -17% | -23% | 1% | 15µM*
COc1ccc(NC(=O)CSc2nnc(Cc3ccccc3)c(=O)n2N)cc1OC | 7% | . | 6% | -12% | 10%
CC(Oc1ccc(Cl)cc1)C(=O)Nc1nccs1 (centres undefined) | 5% | -48% | 4.1µM* | 3% | .
O=C(NCCc1ccccc1)c1ccccc1Cl | 8% | -3% | 100% | 11% | -24%
NNC(=O)c1cc(O)c(O)c(O)c1 | -10% | 8% | ? | 0% | 29%
Cc1ccc(NC(=O)COC(=O)c2ccc(Cl)cc2)cc1S(=O)(=O)N(C)C | -3% | 6% | ? | 1% | 0%
OCc1cn(Cc2ccc(O)c3ncccc23)cn1 | . | . | 5.2µM* | ? | 6.6µM*
CC(C)CN1CCC(=O)N([C@H](CSc2ccc(Br)cc2)c2ccccc2)CC1 | 9% | -2% | 48% | 2.8µM* | 33%
Cc1cc(C(=O)Nc2ccc(N3CCCC3)c(Cl)c2)ccc1[N+](=O)[O-] | 22µM* | 6% | 8% | 5% | 9.3µM*
Cc1ccc(CNS(=O)(=O)c2ccc3c(c2)CCN3C(=O)C2CCC2)cc1 | 5% | -5% | 18% | 0% | 13µM*
CCCCN1CNC(=S)N(Cc2ccccc2)C1 | -9% | 5% | 9% | 0% | 9.3µM*
Cc1ccc(C(=O)NCCCNC(=O)c2ccccn2)cc1 | 36% | 12% | 5% | -1% | 26%
COc1cc(CNc2cccc(F)c2)cc(Br)c1O | -12% | 3% | ? | 13µM* | ?
COc1ccccc1CNc1ncnc2c1cnn2-c1ccc(C)cc1 | . | . | . | 7% | .
O=C(NCC1CCN(c2ccc(S(=O)(=O)N3CCOCC3)cc2)CC1)Nc1ccccc1F | -3% | -15% | ? | 8% | 28%
SMILES | AMA1 RON2 block | NS1 inh | Pf growth 48h | Sm TGR inh | Pf growth 96h
CC1=C(CC[C@@H](C)CO)OC2CC3C4CCC5CC(O)CCC5(C)C4CC(=O)C3(C)C12 (some centres undefined) | -29% | . | . | . | .
Cc1cc(C)c(C)c(OCC(=O)N2CCOCC2)c1 | 12% | 6% | . | -11% | 13µM*
O=C1NC[C@@H](CCCCN2CCN(CCC3CCCCC3)C(=O)C2=O)N(CC2CCCCC2)C1=O | 5% | . | . | . | .
Cc1cccc([C@@H]2[C@@H]3C(=O)N(Cc4ccccc4)C(=O)[C@@H]3[C@]3(Cc4ccccc4)C(=O)N(c4ccccc4)C(=O)N23)c1 | 0% | . | 10µM* | -15% | 8.3µM*
Cc1nc(C)c(C(=O)N2CCCC(C(=O)c3ccc4ccccc4c3)C2)s1 (centres undefined) | -11% | -13% | 7% | -2% | ?
O=C(O)c1cc(O)c(O)c(O)c1 | . | . | ? | . | 8.5µM*
COc1ccccc1NS(=O)(=O)c1cc(NC(=O)c2ccccc2F)ccc1N1CCOCC1 | 7% | . | 0% | -1% | 9.3µM*
Cc1cc(OCC(=O)Nc2cc(-c3nc4ccccc4[nH]3)ccc2C)ccc1Cl | . | . | . | -4% | .
CCc1ccc(CNC(=O)CN2C(=O)c3cccnc3Oc3ccc(C)cc32)cc1 | . | . | . | 2% | .
Cc1cc2oc(=O)cc(CN3CCCCC3C)c2cc1C(C)C (centres undefined) | -14% | -8% | 15µM* | -2% | ?
CC(Oc1ccc2c(-c3ccccc3)cc(=O)oc2c1)C(=O)NCC(O)c1ccccc1 (centres undefined) | 5% | -9% | -7% | 4% | 2%
C[C@@H]1CN([C@H](C)CO)C(=O)CCCn2cc(nn2)CO[C@H]1CN(C)S(=O)(=O)c1ccccc1 | 4% | . | . | . | .
CCCN(CCC)CCCNC(=O)C1CCC(CNS(=O)(=O)c2cccc3nsnc23)CC1 (centres undefined) | -18% | 3% | 12% | -5% | ?
Cc1cc(C)nc(N/N=C/C2=C(N3CCOCC3)C(=C/c3ccccc3)/CC2)n1 | 43% | ? | ? | ? | ?
COc1cc(CNc2cccc(C(=O)O)c2)cc(Br)c1OCC(=O)NC(C)(C)C | -6% | ? | 6% | 7% | 12µM*
O=S(=O)(NCCCc1ccccc1)c1ccc(F)c(F)c1 | 19% | -32% | 54% | -1% | 48%
NCC[C@H](N)C(=O)O | . | -1% | . | . | .
CCCCn1c(N)c(N(Cc2ccccc2OC)C(=O)COc2ccc(C)cc2)c(=O)[nH]c1=O | 19% | . | ? | -9% | -3%
Cc1[nH]c2ccccc2c1C(C[N+](=O)[O-])c1cccc(O)c1 (centres undefined) | -4% | . | ? | -10% | ?
COc1ccc(CCNC(=O)c2cc(C(=O)c3cc(C)ccc3O)cn(CCc3ccc(OC)cc3)c2=O)cc1 | -9% | ? | 6.6µM* | 0% | 3.3µM*
